Results as given in article PMC13494018.

B1: design_608_fd41b8f9-4da9-4c78-93ec-aaa316ed4933_2496_dldesign_0_cycle1_af2pred (protein)
chain: EEEVREEAERIRERAKEIAEKAKKLAEEAEKDPSKAKEAEEKSRKLAEELRELGERARELGDEEAARAAAEAAAVAHEARAEAYAIAN
B2: design_608_fd41b8f9-4da9-4c78-93ec-aaa316ed4933_2418_dldesign_0_cycle1_af2pred (protein)
chain: NKLLKEAIEALKKGIEAAKKGDLMEAQAYFTEARFYAEKYAKENPEYKEKAEKAAELAKEAIKTNGTPEAIKLAEEARKLLEEI
B3: design_609_7ee6ce64-4629-41e8-bcb4-ba0da017284d_91_dldesign_0_cycle1_af2pred (protein)
chain: SDLENNKKALQYAEAAAEAAEFGSLKAAQGLLKKAAELATDEETKKLLLEAAEKEDLKELLKLAKEAAKKLKKNVE
B4: design_608_fd41b8f9-4da9-4c78-93ec-aaa316ed4933_2202_dldesign_0_cycle1_af2pred (protein)
chain: DEYLKEAEKVYKETKKVIEEAKKKEKEEALKEIAKATQEATMKLTELAAEAAREGDKETAEKIRELRRELIEYATKVAEEVKAK
B5: design_608_fd41b8f9-4da9-4c78-93ec-aaa316ed4933_2179_dldesign_0_cycle1_af2pred (protein)
chain: MKEEEAKKAIEEAKKAIKEAREVGKELAKKDPSKKAFVDEAAKKLHELREKLAEAESLLKKDPEKAKKLAEEVKKKAKEIKKELEKA
B6: design_608_fd41b8f9-4da9-4c78-93ec-aaa316ed4933_2243_dldesign_0_cycle1_af2pred (protein)
chain: DEAKKEAAKAAQKAYEAIAEAEQAIRSGNAEELKKAAEEAKKAAKEAEKAAKKSKDKEVKEELKRVAKKAKEAAKKAKEAAKKLEA
B7: design_609_7ee6ce64-4629-41e8-bcb4-ba0da017284d_21_dldesign_0_cycle1_af2pred (protein)
chain: SLEEELNKKKTEELIEEGIKALKEYAEKGKLEEGKAIASKKVQEAFDLGYEEGREAARKVREAYDKLAKEIEKKKA
B8: design_608_fd41b8f9-4da9-4c78-93ec-aaa316ed4933_1798_dldesign_0_cycle1_af2pred (protein)
chain: NEAIKEAEKAAKEAKEAYKKAGEVSGETEKAERMIKRVEELLEAGKKDPSKAEKYKAQIEALRDHAKEVLKKAEAKKKA
B9: design_608_fd41b8f9-4da9-4c78-93ec-aaa316ed4933_1401_dldesign_0_cycle1_af2pred (protein)
chain: MEEEAKKYVEYTKKKAEEAKKNAKKAKEAGASQEAIQLFIDAAQYYLLAASAAENSPKYLPYAKEETKKGEELLKKGKKLFEEE
B10: design_608_fd41b8f9-4da9-4c78-93ec-aaa316ed4933_2160_dldesign_0_cycle1_af2pred (protein)
chain: MEEKAKKYLEAAKKAKKYAEYAAKIDKEAAEKAKEAAKLLEEAAKLYLEGADEEEIEKASKKAAEKLGEARFEYNVVKQKEKRK
B11: design_608_fd41b8f9-4da9-4c78-93ec-aaa316ed4933_1455_dldesign_0_cycle1_af2pred (protein)
chain: HMSELTKKTSDVISEAVKTSREAVKEAEKKDPALGEKLKEFYTKALLDAQDGDPFKGATELLKKAKADLAAVKAS
B12: design_608_fd41b8f9-4da9-4c78-93ec-aaa316ed4933_1719_dldesign_0_cycle1_af2pred (protein)
chain: DGYEKGKAVAERFKEDAEKIGNTEAAAEGLELLAEQWKAYAEKNTPEEAKEANKAAKEFKEEAKKYKEKAKA
B13: design_608_fd41b8f9-4da9-4c78-93ec-aaa316ed4933_2397_dldesign_0_cycle1_af2pred (protein)
chain: RDKLLMYVAAVRGAARIAKDDPEKGKEALEIETEELVEVMAKASEEEAAEAKELAVAAAAEVDPEIAEWVRKFIEEKLKEKR
B14: design_608_fd41b8f9-4da9-4c78-93ec-aaa316ed4933_1996_dldesign_0_cycle1_af2pred (protein)
chain: AEKAKELREQAEKLREEARKYAEYAPPEVVHELYQAAAESISYFNLAEKGEATEEQIKEGEEAFKKLKELTEEIKERAKKAEEEA
B15: design_608_fd41b8f9-4da9-4c78-93ec-aaa316ed4933_2334_dldesign_0_cycle1_af2pred (protein)
chain: MTPEEKQEMVKQAVELVKNAKGAFDALEAADLIIEAYEKDPEAGKQAIEAAKAEAEKKIKENPLLGKTALRMIENAEIAMKNLE
B16: design_608_fd41b8f9-4da9-4c78-93ec-aaa316ed4933_1926_dldesign_0_cycle1_af2pred (protein)
chain: DAEEEAKKLKEEAEKKLKEIKQMAKDGTATVEEIEKERKEGIEALKKAAKLVPEKKEEYAKLAEEIVEAYSDAYYESLKKERE
B17: design_608_fd41b8f9-4da9-4c78-93ec-aaa316ed4933_1451_dldesign_0_cycle1_af2pred (protein)
chain: GSAAAAAAAAAAAIQAQQDKAMEYADEIYEKISKEVGKSTGIKVASDAFSYAMKTDFETGKKYGEEKEIKVIKEAKKK
B18: design_608_fd41b8f9-4da9-4c78-93ec-aaa316ed4933_1350_dldesign_0_cycle1_af2pred (protein)
chain: SEAYKEFHEALQYATDAGYEYAKNPEEGKKELAKAEEHLKKAEELADPETAAKMREIYERRLAREKERAERLKKERN
B19: design_608_fd41b8f9-4da9-4c78-93ec-aaa316ed4933_1790_dldesign_0_cycle1_af2pred (protein)
chain: MEFIKEVSKKVHDTRFYLDSVALKASEEDRKKLEEMRKEVGELMLKAQKAYKEDPEEGKKLAEEALKKAEEAYKYAKSIEE
B20: design_608_fd41b8f9-4da9-4c78-93ec-aaa316ed4933_2275_dldesign_0_cycle1_af2pred (protein)
chain: MEKVKEEAEKLREEAEKAAKAGDVKAVSEAAHKLAELAAEAERESEEAGKVAREALRELREEAKAALAKRAAAAAA
B21: design_608_fd41b8f9-4da9-4c78-93ec-aaa316ed4933_1306_dldesign_0_cycle1_af2pred (protein)
chain: GKEEAEKILKEAKAKLDALAKENPALAPLAAEAKERIEKKYKKAIEADEKDPKQGKAAAEALKEFAKNAVAAVEKKK
B22: design_608_fd41b8f9-4da9-4c78-93ec-aaa316ed4933_2353_dldesign_0_cycle1_af2pred (protein)
chain: SNKEEADLLRELARAAKAAGAALAALAAADPSEAARAAALKAEFSQALFDAADGKLNEAEIKAIIARMEAVAAAA
B23: design_608_fd41b8f9-4da9-4c78-93ec-aaa316ed4933_2434_dldesign_0_cycle1_af2pred (protein)
chain: AAEEAIKKAKKIVEEAVKIMEEAGKKNPEYKEEFEKKNKKIKELLKEAEKLVKEGKKEEGIKTAVKAAHEAREAKAEAEWILRRN
B24: design_608_fd41b8f9-4da9-4c78-93ec-aaa316ed4933_1810_dldesign_0_cycle1_af2pred (protein)
chain: MEELKKVVEETKEYAKKLIESDGFSLVGKSAYEAAEKALKEGNLEKAKEIYEKTKKMYERAEEYEKLAEEREKKYL
B25: design_609_7ee6ce64-4629-41e8-bcb4-ba0da017284d_97_dldesign_0_cycle1_af2pred (protein)
chain: NKLEEAKKAVKKLKELAKKAKEVAKDLKKTEELVKKAEEEYKKAIKLAREAAKEGDEETKKEAKKLAEEAHEAYNEALLALVKARE
B26: design_608_fd41b8f9-4da9-4c78-93ec-aaa316ed4933_2157_dldesign_0_cycle1_af2pred (protein)
chain: SELEEEIKKLAKELNEAIMKLADLASPEETREAAKKALEAKKLAKEDPEKGLEKLKEALKETKKLLEKAEKEN
B27: design_608_fd41b8f9-4da9-4c78-93ec-aaa316ed4933_1103_dldesign_0_cycle1_af2pred (protein)
chain: SPQAAADALRAAQRLLREAGARAEAAGAQEAADLLRQASFALAGTGADEALALIDAAAAAYPEVAPLLDEARAAARAYGELLN
B28: design_609_7ee6ce64-4629-41e8-bcb4-ba0da017284d_81_dldesign_0_cycle1_af2pred (protein)
chain: SKALADALRAAQRALRALGRRAAALDPALAAEVTAALFAVYDQSTAEAAKAAADAAVAAATARIAALEAAA
B29: design_608_fd41b8f9-4da9-4c78-93ec-aaa316ed4933_1545_dldesign_0_cycle1_af2pred (protein)
chain: GSSVHKELADKLKKAIEEGEAAAKAGDVEKGKQIYADALGEVLGYPEASRQKLLDLPAKEGYEKAKKLLTNAYDGLSSLAKK
B30: design_608_fd41b8f9-4da9-4c78-93ec-aaa316ed4933_1100_dldesign_0_cycle1_af2pred (protein)
chain: ELAKEIEKFAEEAKERAKKGNPEEAREAYREFREKAKKIAEEDPSVAELASKKAAEVAEVAAEAIYKKLKE
B31: design_608_fd41b8f9-4da9-4c78-93ec-aaa316ed4933_2208_dldesign_0_cycle1_af2pred (protein)
chain: AAAAAAKAKALADAAKKAAKEYVKYAKEEDPEKGRKLLYEDMKKAYALAKADPALAPAAKEIAKIAQEAFQEIADIIGEKK
B32: design_608_fd41b8f9-4da9-4c78-93ec-aaa316ed4933_1539_dldesign_0_cycle1_af2pred (protein)
chain: SKRKEAARIAAEIVRRGHRIGAALARTIGPAAGAATEATLEELADLALEDPEKGRELGEAAVAAAEAAIAAARAA
B33: design_608_fd41b8f9-4da9-4c78-93ec-aaa316ed4933_1906_dldesign_0_cycle1_af2pred (protein)
chain: DVKKEAEKLRDKGKERAKRRLEDAKKISPQYAEAAYEALEQASKNAKKLAEKYPEAKEIYEELAKYFEEQAKKAKEIAE
B34: design_608_fd41b8f9-4da9-4c78-93ec-aaa316ed4933_1756_dldesign_0_cycle1_af2pred (protein)
chain: AQKAVAEAAQAALIAKSAADVSKNIDAETLEEIAKEAKKAAEKAEKEAPEAKEVIEPAKKEAEKLEKIAKEKKA
B35: design_608_fd41b8f9-4da9-4c78-93ec-aaa316ed4933_1151_dldesign_0_cycle1_af2pred (protein)
chain: SMAEEEKKEKEKKKAETLALNAKGLEAIDKGDFTTAAKLYEKAAEVAPTEELKKRAEKGAKAMKKLEKAAKE
B36: design_608_fd41b8f9-4da9-4c78-93ec-aaa316ed4933_1483_dldesign_0_cycle1_af2pred (protein)
chain: METKRLSEAHRIAVRAAQAAGAAATTAAEKAAIAAAKFQAVDSDPEELIAILRATGAAFPKQAPHFDAAVAEIEKAIEEY
B37: design_608_fd41b8f9-4da9-4c78-93ec-aaa316ed4933_1393_dldesign_0_cycle1_af2pred (protein)
chain: STVEEALAAAKKNIAAAKAAAAAGDFAAAAAALHEARENVSVIYANDKEKGEELRKEVTAVRAEIRAKEEAA
B38: design_608_fd41b8f9-4da9-4c78-93ec-aaa316ed4933_1632_dldesign_0_cycle1_af2pred (protein)
chain: EAEKKFKEAKKLASEAAEKLATLAAEAAFKGKEELAKEAREALKKLREKGKEAEKLYKEDPEKAAKVLKKAAEEALKKAEKLEKEL

molecular target: VTCN1, Q7Z7D3
Sequence (Q7Z7D3 whole entry): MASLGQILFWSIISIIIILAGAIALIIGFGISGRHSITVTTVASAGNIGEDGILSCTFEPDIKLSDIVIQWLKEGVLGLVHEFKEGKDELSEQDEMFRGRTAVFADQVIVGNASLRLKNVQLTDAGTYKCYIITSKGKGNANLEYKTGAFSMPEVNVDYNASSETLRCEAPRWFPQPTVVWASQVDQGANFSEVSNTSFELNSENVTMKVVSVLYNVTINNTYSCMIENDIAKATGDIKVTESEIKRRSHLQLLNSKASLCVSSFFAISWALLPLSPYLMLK

Binding in a display sort, inactive:
B1 not found
B2 not found
B3 not found
B4 not found
B5 not found
B6 not found
B7 not found
B8 not found
B9 not found
B10 not found
B11 not found
B12 not found
B13 not found
B14 not found
B15 not found
B16 not found
B17 not found
B18 not found
B19 not found
B20 not found
B21 not found
B22 not found
B23 not found
B24 not found
B25 not found
B26 not found
B27 not found
B28 not found
B29 not found
B30 not found
B31 not found
B32 not found
B33 not found
B34 not found
B35 not found
B36 not found
B37 not found
B38 not found
